Bioassay records as filed in PubChem.
HCMV inh = inhibitors of human cytomegalovirus. actives 4.5% (n = 410,000). AID 1259415. activity change, negative = inhibition, % at 57.5 µM. HFF cells, HCMV-luciferase reporter, 72 h; hits give low values; in the data active = activity change below about -60%; inconclusive = no clear call, values can overlap the other calls; inactive = above about -39%
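Compounds were evaluated in HFFs infected with an HCMV luciferase reporter virus (MOI 1 PFU/cell). Luciferase in lysates collected 72 h post infection served as the replication measure.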
HCV inhibitor = blocks hepatitis C virus | Huh7.5.1 HCVcc-Cre infection, luciferase reporter, 44 h | Potency, µM (top dose mostly 41.8 µM), hits mostly inhibitors | actives 3.4% (n = 340,000) | AID 651820
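Reporter virus HCVcc-Cre (~0.5 moi) infects cells exposed to compound; seeding density 1,000 cells/well with 4 h settling beforehand. Luminescence, 15 sec read, taken 44 h post-infection following a 15 min RT substrate incubation.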
Marburg entry inh = blocks Marburg virus binding to or entry into cells; actives 1.8% (n = 300,000); Marburg virus pseudotyped entry inhibition, cell reporter; Potency, µM (highest dose often 37.8 µM), most hits filed as inhibitors; calls by dose curve; tested in HEK293 cells
LASV entry inh = Lassa virus entry inhibition; Lassa virus pseudotype entry inhibition, cell reporter; Potency, µM (highest dose often 37.9 µM), hits mostly inhibitors; actives 1.2% (n = 300,000); calls by dose curve; tested in HEK293 cells; also: nearly all actives have a fitted effect of over 50% in size
Giardia FBPA inh-1 = Giardia lamblia aldolase inhibition; A8B2U2; purified Giardia FBPA; Potency, µM (doses to about 59.6 µM), most hits filed as inhibitors; actives 0.71% (n = 290,000); also: nearly all actives have a fitted effect of over 55% in size
Target sequence (A8B2U2 whole entry, looked up): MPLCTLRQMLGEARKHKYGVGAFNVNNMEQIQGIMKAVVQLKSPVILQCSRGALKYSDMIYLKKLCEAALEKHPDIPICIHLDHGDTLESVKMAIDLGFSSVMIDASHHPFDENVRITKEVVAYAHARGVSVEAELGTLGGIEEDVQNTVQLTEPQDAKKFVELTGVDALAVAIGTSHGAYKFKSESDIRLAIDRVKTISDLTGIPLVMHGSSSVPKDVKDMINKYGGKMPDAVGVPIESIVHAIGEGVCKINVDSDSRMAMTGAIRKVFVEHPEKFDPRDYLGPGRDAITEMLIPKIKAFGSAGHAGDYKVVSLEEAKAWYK
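40 nM FBPA preincubated 10 min at RT with compound (up to 57.5 uM final), then substrate plus GAPDH/TPI/NAD/arsenate coupling and diaphorase/resazurin added. Fluorescence read after 20 min at RT, 525/598 nm.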
FMDV antiviral = foot and mouth disease virus antiviral activity; FMDV antiviral cell-based qHTS; Potency, µM (titrated, usually from 57.9 µM), most hits filed as inhibitors; actives 1.2% (n = 410,000); calls by dose curve; tested in HEK293T cells; also: read-out not given here; nearly all actives have a fitted effect of over 45% in size
Giardia growth = inhibitors of Giardia lamblia growth | actives 5% (n = 1,500) | Giardia lamblia trophozoite growth inhibition | Potency, µM (highest dose often 57.5 µM), actives largely listed as inhibitors | shares compounds with Giardia FBPA inh-1;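 also: trophozoites exposed to compound for 48 h at 37 °C; nearly all actives have a fitted effect of over 70% in size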
Mammalian tox = counter-screen for Giardia aldolase inhibitors: mammalian cell toxicity. Potency, µM (titrated, usually from 57.5 µM), usual class: inhibitors. actives 4% (n = 1,500). shares compounds with Giardia FBPA inh-1. AID 2786. mammalian cell viability counter-screen, qHTS;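 also: Chinese hamster ovary cells used as mammalian cytotoxicity surrogate; viability measured as cellular ATP by luminescence; compound exposure lasted 48 h before reading; nearly all actives have a fitted effect of over 60% in size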
Giardia FBPA inh-2 = confirmation of Giardia fructose-bisphosphate aldolase inhibitors | shares compounds with Giardia FBPA inh-1 | purified Giardia aldolase enzyme activity, qHTS | Potency, µM (titrated, usually from 57.5 µM), most hits filed as inhibitors | actives 5% (n = 1,500); also: nearly all actives have a fitted effect of over 45% in size
Rabbit FBPA inh = selectivity test for Giardia aldolase inhibitors: rabbit aldolase; actives 4% (n = 1,500); Rabbit muscle FBPA enzyme inhibition, selectivity counter-screen; Potency, µM (titrated, usually from 57.5 µM), actives largely listed as inhibitors; shares compounds with Giardia FBPA inh-1; also: nearly all actives have a fitted effect of over 60% in size
GAPDH counter = counter-screen for Giardia aldolase inhibitors: GAPDH coupling enzyme | Potency, µM (titrated, usually from 57.5 µM), most hits filed as inhibitors | GAPDH coupling enzyme counterscreen, biochemical, qHTS | actives 6% (n = 1,500) | shares compounds with Giardia FBPA inh-1; also: nearly all actives have a fitted effect of over 55% in size
Each line names hits and unclear results; the compound was inactive in the other large screens (follow-up assays come after a bar, where shown); [ ] = remark or other dose. An excerpt weighted towards active compounds, which were near 8.3% of everything screened. Unless noted, calls follow the shape of the dose curve; as a rule, active = well fitted curve in the direction sought with a large enough effect; inconclusive = small, poorly fitted or top-dose-only effect, or another doubt; inactive = no such curve, though single readings can be large; an effect the other way counts as inactive or inconclusive.

CCN(CC)C(=O)c1sc2c(c1C)c(=O)n(-c1ccc(C)c(C)c1)c(=O)n2Cc1cc(=O)n2c(C)cccc2n1	FMDV antiviral inconclusive (no result: HCV inhibitor, Marburg entry inh, Giardia FBPA inh-1)
CCN1CCC2(CC1)N=C(c1ccc(F)cc1)C(=S)N2	Giardia FBPA inh-1 13µM | Giardia growth inactive | Mammalian tox inactive | Giardia FBPA inh-2 inactive | Rabbit FBPA inh inactive | GAPDH counter inactive
Cc1cc(N2CCN(C(=O)c3ccco3)CC2)n2ncc(-c3ccccc3)c2n1	Marburg entry inh inconclusive
CC(=O)c1ccc(NC(=S)NC(=O)c2c(Cl)c(C)nn2C)cc1	HCMV inh inconclusive, Giardia FBPA inh-1 6.3µM | Giardia growth inconclusive | Mammalian tox inactive | Giardia FBPA inh-2 inactive | Rabbit FBPA inh inactive | GAPDH counter inactive
CC(=O)NC(c1ccccc1)c1cc([N+](=O)[O-])c2cccnc2c1O (centres undefined)	HCV inhibitor inconclusive, Marburg entry inh inconclusive, LASV entry inh inconclusive, Giardia FBPA inh-1 20µM | Giardia growth 18µM | Mammalian tox inconclusive | Giardia FBPA inh-2 3.2µM | Rabbit FBPA inh inconclusive | GAPDH counter 13µM
CCC(C)N(C)C1CCN(C(=S)Nc2cccc(SC)c2)CC1 (centres undefined)	Marburg entry inh inconclusive, Giardia FBPA inh-1 10µM | Giardia growth inactive | Mammalian tox inactive | Giardia FBPA inh-2 inactive | Rabbit FBPA inh inactive | GAPDH counter inactive
CCOc1ccc(Br)cc1C1C(C(=O)Nc2ccccc2OC)=C(C)Nc2nnnn21 (centres undefined)	Marburg entry inh inconclusive (no result: HCV inhibitor, Giardia FBPA inh-1)
O=C(CSc1cccc[n+]1[O-])CSc1cccc[n+]1[O-]	Giardia FBPA inh-1 16µM | Giardia growth inactive[10.4 µM] | Mammalian tox 10µM | Giardia FBPA inh-2 inactive | Rabbit FBPA inh inactive | GAPDH counter inactive
COCC#Cc1ccc(C2C(C)CCC3C(=O)N4C(CCC(C)C4c4ccc(C#CCOC)cc4)C(=O)N32)cc1 (centres undefined)	none (no result: HCMV inh, HCV inhibitor, Marburg entry inh, LASV entry inh, FMDV antiviral)
CCNC(=S)NS(=O)(=O)c1ccc(CC)cc1	HCMV inh -95, Marburg entry inh inconclusive, Giardia FBPA inh-1 6.3µM | Giardia growth inactive[10.4 µM] | Mammalian tox inactive | Giardia FBPA inh-2 inactive | Rabbit FBPA inh inactive | GAPDH counter inactive
CN1CCCC(CN(C)C(=O)c2cnn(-c3nccc(-c4ccccc4C(F)(F)F)n3)c2C2CC2)C1 (centres undefined)	none (no result: HCMV inh, HCV inhibitor, Marburg entry inh, LASV entry inh, Giardia FBPA inh-1)
C=CCNCCCOc1ccc(Cl)cc1C(C)(C)C	HCMV inh inconclusive, HCV inhibitor inconclusive, Marburg entry inh inconclusive, Giardia FBPA inh-1 18µM | Giardia growth inactive | Mammalian tox inactive | Giardia FBPA inh-2 inactive | Rabbit FBPA inh inactive | GAPDH counter inactive
O=C(O)c1ccc(N=Nc2c(O)[nH]c3ccc(Br)cc23)cc1	none (no result: Marburg entry inh, LASV entry inh)
O=C1NC(C(=O)O)=CC(c2ccc([N+](=O)[O-])cc2)N1 (centres undefined)	Giardia FBPA inh-1 18µM (no result: Marburg entry inh, LASV entry inh) | Giardia growth inactive | Mammalian tox inactive | Giardia FBPA inh-2 inactive | Rabbit FBPA inh inactive | GAPDH counter inactive
O=C(Nc1ccc(CN2CCS(=O)(=O)CC2)cc1)c1ccc(F)cc1	none (no result: Marburg entry inh, LASV entry inh)
CN1CCN(Cc2c(F)cccc2Cl)CC1	Giardia FBPA inh-1 25µM (no result: Marburg entry inh, LASV entry inh) | Giardia growth inactive | Mammalian tox inactive | Giardia FBPA inh-2 inactive | Rabbit FBPA inh inactive | GAPDH counter inconclusive
O=C(CSc1ccccc1)Nc1nnc(C2CC2)s1	Marburg entry inh inconclusive, LASV entry inh inconclusive, Giardia FBPA inh-1 14µM | Giardia growth inconclusive | Mammalian tox inactive | Giardia FBPA inh-2 inactive | Rabbit FBPA inh inactive | GAPDH counter inactive
CC(C)=N/N=c1\scc(C)n1Cc1ccco1	none
